Hits are enriched below; roughly 5.1% of the tested compounds scored in any of these assays.
KCC2 mod = KCC2 (human) Cl- transport modulation. Q9H2X9. KCC2 cells, thallium flux FluoZin-2 fluorescence. B-score of Tl+ flux slope (higher = more flux/activation; lower = inhibition) at 10 µM. actives 2.2% (n = 190,000);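 active = thallium flux slope and its plate-corrected score both differing from the plate sample mean at a set confidence after two filtering rounds, in either direction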;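 also: slope of fluorescence scaled to starting intensity during 10 to 20 s after thallium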
ROMK primary = modulates human ROMK potassium channel activity | P48048 | Tet-inducible ROMK, thallium flux fluorescence; actives lie on both sides | B-score at 10 µM | actives 2% (n = 130,000);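 active = signal ratio slope over the read window, or its plate-corrected B-score, at least 3 SD from the plate mean, either direction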;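 also: B-score of the F/F0 ratio slope over 7 to 12 s after thallium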
Target sequence (P48048 whole entry, looked up): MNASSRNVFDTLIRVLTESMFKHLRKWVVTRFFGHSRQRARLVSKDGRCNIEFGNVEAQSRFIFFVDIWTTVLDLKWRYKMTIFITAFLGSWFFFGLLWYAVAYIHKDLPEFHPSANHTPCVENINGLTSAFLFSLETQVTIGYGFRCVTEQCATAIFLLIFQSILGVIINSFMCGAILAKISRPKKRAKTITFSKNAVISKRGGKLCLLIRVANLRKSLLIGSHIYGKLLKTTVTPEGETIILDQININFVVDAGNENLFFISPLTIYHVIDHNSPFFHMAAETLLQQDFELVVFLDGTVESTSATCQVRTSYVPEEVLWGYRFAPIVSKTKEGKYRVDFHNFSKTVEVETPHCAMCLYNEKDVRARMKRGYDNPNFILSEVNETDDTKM
S1P3 antag = blocks the human S1P3 receptor | Q99500 | CHO S1P3 NFAT-BLA reporter, FRET fluorescence, antagonist mode | inhibition, % at 4.98 µM | actives 0.27% (n = 170,000);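 active = inhibition above the plate cutoff, the mean inhibition of test wells on that plate plus 3 SD, cut at about 28% in these data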;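 also: cells challenged with S1P at its EC80 of 0.8 µM; blue over green emission ratio from cleaved BLA substrate after 4 h stimulation; 0% = S1P-stimulated wells and 100% = unstimulated DMSO-only wells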
Target sequence (Q99500 whole entry, looked up): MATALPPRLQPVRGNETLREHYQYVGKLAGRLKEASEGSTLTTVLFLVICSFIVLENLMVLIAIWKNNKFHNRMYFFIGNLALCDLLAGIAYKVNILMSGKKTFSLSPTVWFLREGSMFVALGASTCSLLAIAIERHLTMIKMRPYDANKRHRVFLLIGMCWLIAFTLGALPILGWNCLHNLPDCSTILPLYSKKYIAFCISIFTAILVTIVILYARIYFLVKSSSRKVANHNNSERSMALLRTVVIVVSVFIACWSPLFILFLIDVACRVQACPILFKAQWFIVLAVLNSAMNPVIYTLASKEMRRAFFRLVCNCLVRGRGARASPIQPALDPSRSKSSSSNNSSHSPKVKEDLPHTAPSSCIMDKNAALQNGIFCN
S1P4 ag = agonists of human S1P4 receptor. O95977. S1P4-expressing cell line, agonist reporter assay. activation, % at 4.98 µM. actives 0.35% (n = 220,000). AID 1509; in the data active = activation above about 11%;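 also: 0% = DMSO vehicle and 100% = reference agonist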
RAM inhibit = blocks the yeast RAM network | S. cerevisiae dse1pr::URA3 reporter, 5-FOA growth OD615, 2 d; analog-sensitive cbk1-as2 kinase mutant strain | inhibition, % at 50 µM | actives 1.8% (n = 190,000) | AID 868;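 active = inhibition above a set limit, 3 SD over mean compound inhibition, cut at about 8.4% in these data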;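 also: 0% = DMSO-only wells with no growth and 100% = 10 µM 1-NA-PP1 full growth; inhibition rescues growth on 5-FOA so higher OD means more RAM inhibition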
S1P4 antag = human S1P4 receptor antagonism. AID 1510. actives 0.26% (n = 220,000). inhibition, % at 4.98 µM. S1P4-expressing cells, antagonist mode, reporter read-out. O95977; in the data active = inhibition above about 29%;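 also: 0% = wells stimulated with agonist and 100% = vehicle wells without agonist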
KCC2 secondary = KCC2 (human) modulation, secondary assay; HEK293-KCC2, thallium flux, FluoZin2 fluorescence; stronger effect = higher value; normalised thallium flux (F/F0 slope) at 10 µM; AID 1713; shares compounds with KCC2 mod; actives 15% (n = 3,700);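 active = thallium flux slope above the same plate's solvent-only control mean plus 3 SD; inconclusive = the two replicate wells disagree; inactive = no significant difference from solvent-only control wells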
KCC2 bumet counter = thallium flux despite bumetanide block in KCC2 cells, secondary assay 3; shares compounds with KCC2 mod; HEK293-KCC2 + bumetanide/ouabain, thallium flux FluoZin2; stronger effect = higher value; normalized thallium flux at 10 µM; actives 49% (n = 3,700);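 active = thallium entry rate above the same plate's blocked-transporter control wells by more than 3 SD; inconclusive = the two repeat wells disagree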;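 also: raw slope of fluorescence over initial fluorescence between 10 and 20 s after thallium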
KCC2 secondary2 = KCC2 (human) modulation, second secondary assay | shares compounds with KCC2 mod | HEK293-KCC2, thallium flux FluoZin2 fluorescence; actives lie on both sides; F/F0 rise rate, 10–20 s post-thallium | normalized thallium flux at 10 µM | actives 23% (n = 3,700);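 active = thallium flux slope more than 3 SD above or below the plate's solvent-only control mean, mostly below; inconclusive = the two repeat wells disagreed; inactive = no significant shift from solvent-only controls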;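 also: raw slope with 0.1% DMSO as baseline and bumetanide as block control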
HEK counter1 = acts in parental HEK cells, KCC2 counter-screen | shares compounds with KCC2 mod | HEK293 parental cells, thallium flux FluoZin2, ouabain; baseline-ratio fluorescence slope, 10–20 s after thallium | thallium flux rate (normalised fluorescence) at 10 µM | actives 46% (n = 3,700);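 active = thallium flux rate significantly above the same plate's solvent-only control wells, beyond their mean plus 3 SD; inconclusive = the two replicate wells gave conflicting results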
KCC2 ouabain = confirmation of human KCC2 modulators with ouabain. shares compounds with KCC2 mod. AID 1717. HEK293-KCC2, thallium flux FluoZin2 fluorescence; bidirectional: low = inhibitor, high = activator. actives 48% (n = 3,700). raw Tl+ flux slope (below DMSO = inhibition, above = activation) at 10 µM;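 active = thallium flux slope beyond 3 SD from same-plate DMSO control mean in most replicates, usually higher, sometimes lower; inconclusive = repeat tests gave conflicting results; inactive = no significant difference from controls in most replicates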;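 also: slope of initial-normalized fluorescence between seconds 10 and 20 after thallium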
HEK counter2 = acts in parental HEK cells, second KCC2 counter-screen. actives 33% (n = 3,700). AID 1718. thallium flux slope at 10 µM. HEK293 parental, thallium flux FluoZin-2 fluorescence slope. shares compounds with KCC2 mod;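 active = thallium flux slope above the same plate's solvent-control mean plus 3 SD in both duplicate wells; inconclusive = duplicate wells that disagreed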;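 also: run without ouabain in cells lacking the KCC2 cotransporter; slope of fluorescence scaled to its starting value between 10 and 20 s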
* hit, by the source's call; ? = inconclusive; · = no result shown.

SMILES	KCC2 mod	ROMK primary	S1P3 antag	S1P4 ag	RAM inhibit	S1P4 antag	KCC2 secondary	KCC2 bumet counter	KCC2 secondary2	HEK counter1	KCC2 ouabain	HEK counter2
O=C(Nc1ccccc1N1CCOCC1)c1ccccc1NS(=O)(=O)c1ccc(F)cc1	-1.64	0.902	·	-4.8	1.9	3.5	·	·	·	·	·	·
C=CCn1c(Cc2cccs2)nnc1SCC(=O)c1ccc2ccccc2c1	-5.95*	·	·	0.5	2.1	-8.6	0.0091	?	0.0272*	0.0065	0.0143*	0.0105
CN(C)CCCNc1ccc(-c2nn(C)c(=O)c3ccccc23)cc1[N+](=O)[O-]	-0.327	-0.986	-6.3	0.1	1.0	15.6	·	·	·	·	·	·
Cc1c(Cl)sn(-c2ccc(Cl)cc2)c1=O	-5.88*	-2.54	-5.2	0.7	-1.9	23.8	0.00623	0.00477	0.0232*	0.00694	0.0116*	?
O=C1c2ccccc2C(=O)N1Cc1cccnc1	-5.35*	-0.0247	-21.0	1.7	2.1	-1.8	0.00841	0.00583	0.0306	0.00717	0.021	?
O=C(c1coc2ccccc2c1=O)N1CCN(c2cccc(C(F)(F)F)c2)CC1	-4.05*	·	·	-1.3	1.8	16.7	0.0114	0.0075	0.0325	0.00738	0.0217	0.0101
O=C(Nc1nc(-c2ccccn2)cs1)C1CC(=O)N(c2ccc3c(c2)OCCO3)C1 (stereo unspecified)	-3*	-0.311	9.6	1.1	1.4	-10.8	0.00719	0.00781	0.0293	0.00749	0.0178*	0.0111*
O=C(Nc1ccccc1)O/N=C/c1ccccc1Cl	-5.74*	-0.0938	·	2.4	-1.1	-7.2	0.00764	0.00568	0.0323	0.00724	0.0197	0.0109
NC(=O)c1ccccc1NC(=O)Nc1cccc2ccccc12	-4.07*	-0.236	-2.0	-0.5	4.3	-2.6	?	0.00626	0.0294	0.00605	0.0189	0.00946
CCN(CC)CC(O)COc1ccccc1C(=O)CCc1ccccc1 (stereo unspecified)	·	-0.904	3.7	-2.2	·	-4.4	·	·	·	·	·	·
Cc1ccsc1/C=N/NC(=O)c1ccc([N+](=O)[O-])cc1	3.57*	2.47	-9.8	1.4	0.8	-4.7	0.0155	0.0156*	0.029	0.0107*	0.0188	0.0134*
O=C(O)C1=C[C@H](c2ccc(Br)cc2)C[C@H](OCc2ccc(CO)cc2)O1	1.2	·	-17.6	-1.0	0.8	9.4	·	·	·	·	·	·
COCCNC(=O)c1cnn2c(C(F)(F)F)cc(-c3ccc(C)cc3)nc12	-1.27	0.0124	6.7	0.6	0.5	-21.6	·	·	·	·	·	·
COc1ccccc1-c1noc(-c2cc(OC)c(OC)c(OC)c2)n1	-0.695	·	36.7	-0.1	6.0	-20.5	·	·	·	·	·	·
Cc1ccc(-c2nnc(CSc3nnc(COc4ccccc4)n3-c3ccc(C)cc3)o2)cc1	·	-0.706	11.8	1.3	3.5	-14.1	·	·	·	·	·	·
COc1ccc(/C=N/NC(=O)c2c(C)nc3ccc(Br)cn23)cc1OC	-1.37	0.436	13.2	0.3	·	-27.5	·	·	·	·	·	·
COc1cc(/C=N/NC(=O)c2c(C)nnn2-c2nonc2N)ccc1O	4.72*	-0.286	10.2	1.6	-0.1	-9.3	0.00964	0.00482	0.0309	0.00868	0.0194	0.0115
CSc1ccccc1NC(=S)Nc1ccc(S(N)(=O)=O)cc1	3.02*	0.0454	-0.7	-0.9	3.9	4.6	0.00752	0.00752*	0.0333	0.00965*	?	?
Cc1cnc(NC(=O)[C@H](C)N2C(=O)C3CCCCC3C2=O)s1 (stereo partly specified)	0.143	-0.7	-13.6	-0.1	-0.1	7.0	·	·	·	·	·	·
O=C(CCC(=O)N1CCN(c2ccccc2)CC1)Nc1nnc(C2CCCCC2)s1	0.365	-0.799	-3.8	-0.9	·	14.8	·	·	·	·	·	·
COc1ccc(N2CCN(C(=O)CSc3nnc(-c4ccco4)n3C)CC2)cc1	-0.792	-0.801	5.1	0.4	1.0	7.4	·	·	·	·	·	·
CCNC(=O)CC1C(=O)N(CC)C(=S)N1NC(=O)c1ccc(Cl)cc1 (stereo unspecified)	-1.09	·	·	-0.7	0.8	-10.6	·	·	·	·	·	·
COc1ccc(-c2cc(CNC(=O)CN(C)Cc3ccccc3)on2)cc1	·	·	·	1.2	4.2	-27.3	0.00576	0.00485	0.0235*	0.00683	0.0134*	0.00941
Cc1cccc(OCc2nnc(SCC(=O)c3cccs3)n2C)c1C	-4.46*	·	-4.5	0.7	-0.8	-0.4	0.0068	0.00418	0.0236*	0.00747	0.0163*	0.00963
Cc1ccc(C(=O)CSc2ncnc3sc4c(c23)CCCC4)cc1	5.33*	·	·	0.6	3.4	-10.0	0.0138*	0.0331*	0.0324	0.0258*	0.0304*	?
SMILES	KCC2 mod	ROMK primary	S1P3 antag	S1P4 ag	RAM inhibit	S1P4 antag	KCC2 secondary	KCC2 bumet counter	KCC2 secondary2	HEK counter1	KCC2 ouabain	HEK counter2
C/C(=N\Nc1nc2ccc(Cl)cc2o1)c1ccccc1	10.2*	0.553	-2.0	0.8	·	-13.2	0.00639	0.00488	0.0334	0.013*	0.022	0.0154*
O=C(OCc1nnc(-c2ccccc2)o1)c1ccc(CO)cc1	-0.0408	-0.769	-3.0	-1.3	0.1	3.1	·	·	·	·	·	·
Cc1cc(C)nc(N(C#N)CCOc2ccccc2)n1	-0.94	·	-9.2	0.4	-1.3	10.6	·	·	·	·	·	·
COc1ccc(C2=NO[C@@H]3[C@@H]4C[C@@H]([C@H]5C(=O)N(C)C(=O)[C@@H]45)[C@H]23)c(OC)c1	-0.358	·	2.5	0.7	·	-5.4	·	·	·	·	·	·
CCOc1[nH]n(-c2ccccc2)c(=O)c1C=Nc1ccc(F)cc1F	4.09*	-0.582	-22.4	0.4	3.6	-14.0	0.00564	0.0103*	0.0315	0.0105*	?	?
Cc1ccc(S(=O)(=O)Nc2ccc(S(=O)(=O)Nc3ncccn3)cc2)cc1	·	0.988	-16.5	1.8	-0.2	-4.6	·	·	·	·	·	·
CCOC(=O)COc1ccc(/C=C2\NC(=S)N(CC)C2=O)cc1	-6.18*	-0.799	2.0	-2.5	2.3	16.9	0.00677	0.0108*	0.0291	0.00655	0.014*	0.0101
N#Cc1nc(COc2ccccc2F)oc1NCc1ccc(F)cc1	·	·	-49.9	-4.5	1.4	-3.6	0.00592	0.00501	?	0.00749	?	0.0106
